High-throughput results deposited in PubChem by The Scripps Research Institute Molecular Screening Center.
TEAD-YAP block = TEAD-YAP interaction inhibition; HEK-TIYL cells, TEAD-Gal4/YAP UAS-luciferase luminescence; inhibition, % at 9.12 µM; hit rate 1.4% among 640,000; AID 1259422; in the data active = inhibition above about 32%
GPR151 activ = human GPR151 activation. PathHunter beta-arrestin GPR151 cells, luminescence. activation, % at 11.2 µM. hit rate 1% among 650,000. AID 1508602; in the data active = activation above about 4.9%
MITF inh = inhibitors of human MITF | hit rate 0.91% among 650,000 | AlphaScreen MITF homodimerization, bead proximity signal | inhibition, % at 2.6 µM | O75030; in the data active = inhibition above about 50%
FBW7 act = activators of human E3 ligase FBW7; Q969H0; AlphaScreen FBW7–phospho-cyclin E peptide binding, activator screen; normalized activity (activation), % at 26.1 µM; hit rate 0.13% among 650,000; AID 1259310; in the data active = normalized activity above about 1.9%;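 also: purified mutant Fbw7 with reduced substrate affinity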
Target sequence (Q969H0 whole entry, looked up): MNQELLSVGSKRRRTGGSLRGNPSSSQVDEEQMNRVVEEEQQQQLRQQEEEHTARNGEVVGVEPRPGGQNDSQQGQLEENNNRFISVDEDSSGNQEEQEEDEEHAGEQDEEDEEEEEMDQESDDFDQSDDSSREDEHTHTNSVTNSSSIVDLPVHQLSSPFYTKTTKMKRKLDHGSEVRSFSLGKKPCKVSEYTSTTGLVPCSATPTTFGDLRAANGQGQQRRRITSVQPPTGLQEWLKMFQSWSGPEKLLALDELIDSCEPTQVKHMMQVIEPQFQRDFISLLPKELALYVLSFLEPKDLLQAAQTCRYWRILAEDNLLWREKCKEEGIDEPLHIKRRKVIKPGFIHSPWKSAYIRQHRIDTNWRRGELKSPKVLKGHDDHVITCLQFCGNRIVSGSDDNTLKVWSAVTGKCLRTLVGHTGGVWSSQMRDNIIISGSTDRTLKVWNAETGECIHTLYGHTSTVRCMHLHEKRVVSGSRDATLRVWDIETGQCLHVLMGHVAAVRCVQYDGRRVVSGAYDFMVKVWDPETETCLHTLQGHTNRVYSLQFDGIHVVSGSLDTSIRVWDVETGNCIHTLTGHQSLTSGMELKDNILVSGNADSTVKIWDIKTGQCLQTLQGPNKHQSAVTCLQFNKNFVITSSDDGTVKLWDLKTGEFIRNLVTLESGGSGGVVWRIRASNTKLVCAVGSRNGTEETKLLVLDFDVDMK
Numbers stand for hits; - = inactive. In the library only some 3.4% were active in any assay of this set; here they are far more common.

SMILES	TEAD-YAP block	GPR151 activ	MITF inh	FBW7 act
Cc1cc([N+](=O)[O-])ccc1NC(=O)/C(C#N)=C/c1cccc([N+](=O)[O-])c1	-	-	-	-
CC(C)CC(NC(=O)/C(=C\c1ccc([N+](=O)[O-])cc1)NC(=O)c1ccco1)C(=O)O (stereo unspecified)	-	-	-	-
COc1ccc(OC)c(/C=C2\N=C(c3ccccc3OC)OC2=O)c1	-	-	-	-
COc1cc(C(=O)/C=C/Nc2ccc(Br)cc2)cc(OC)c1OC	38.0	-	-	-
COc1cc(C=O)ccc1OCc1ccc(C(=O)O)cc1	-	-	-	-
Cc1cccc(/C=C2\SC(=S)N(CCC(=O)O)C2=O)c1	34	-	-	-
CC(=O)Oc1ccc2c(=O)c(-c3ccc4c(c3)OCCCO4)coc2c1	66.9	-	-	-
Cc1ccnc(NC(=O)CSc2nnc3c4ccccc4n(CCc4ccccc4)c3n2)c1	35	-	-	-
COc1ccc(CN2CCN(Cc3cc(OC)c4c(c3)OCO4)CC2)cc1OC	-	-	-	-
Cc1cccc(-c2n[nH]c(=S)n2-c2ccccc2)c1	49.5	-	-	-
CC(C)(C)C(=O)Nc1ccc(C(=O)Nc2cccc(O)c2)cc1	64	-	-	-
CCC1=NN2C(=N)/C(=C\c3cccc(OCCOc4cc(C)ccc4C)c3)C(=O)N=C2S1	-	-	62.8	-
CCCn1cc(NC(=O)c2ccc(Br)o2)cn1	-	-	-	-
CCCC(=O)OCCNc1cc(Sc2nnc(C)s2)c2nonc2c1[N+](=O)[O-]	-	-	-	-
O=C(Cc1ccc(Cl)cc1)Nc1ccc(C(=O)N2CCCCC2)cc1	-	-	-	-
CCOC(=O)c1c(NC(=O)CN2CCCCCC2)sc2c1CCCCC2	-	-	-	-
COCCCNCCOCCOc1c(C)cc(C)cc1C	-	-	-	-
O=c1cc2oc3cc(O)c(O)cc3c(-c3ccccc3[N+](=O)[O-])c-2cc1O	-	-	114	-
CC(=O)Nc1ccc(-n2c(C)cc(C=C3C(=O)c4ccccc4C3=O)c2C)cc1	83	-	-	-
COc1ccc(OC)c(NC(=O)CNC(=O)c2nn(-c3ccc(OC)c(Cl)c3)c(=O)c3ccccc23)c1	36	-	-	-
COCCNc1nc(-c2ccccc2F)nc2ccccc12	-	-	-	-
O=C(N/N=C/c1ccc(O)cc1O)c1nn(Cc2ccccc2)c(=O)c2ccccc12	64	-	-	-
CN(C)C(=O)Cn1c(SCC(=O)N2CCCc3ccccc32)nc2ccccc21	34.6	-	-	-
CCN(CC)c1nc(NCc2nc3ccccc3[nH]2)nc(N2CCN(c3ccccn3)CC2)n1	34	-	-	-
CS(=O)(=O)NCCOc1ccccc1-c1ccccc1	-	-	-	-
SMILES	TEAD-YAP block	GPR151 activ	MITF inh	FBW7 act
COc1cc(/C=N/NC(=O)c2cccc(NC(C)=O)c2)cc(Cl)c1O	-	-	63	-
O=C(O)c1cccc2c1C(=O)c1cc(Cl)ccc1-2	-	-	-	-
COc1ccccc1C(=O)NC(=S)Nc1ccccc1	36	-	-	-
O=C1CCCN1CCn1cnc2c(NCc3nc4ccccc4[nH]3)nc(Nc3ccc(-n4ccnc4)cc3)nc21	39	-	-	-
CCC/C(O)=C1\C(=O)CC(C)(C)CC1=Nc1ccc(OC)cc1OC	55	-	-	-
COC(=O)C1=CN(C)C=C(C(=O)OC)C1c1ccc(OCc2ccccc2)c(OC)c1	-	-	-	-
c1ccc2c(-c3nc(Nc4ccc(N5CCOCC5)cc4)c4[nH]cnc4n3)csc2c1	-	-	-	-
COc1ccc(-c2nc(Nc3ccc(N4CCOCC4)cc3)c3ncn(-c4ccccc4)c3n2)cn1	34.1	-	-	-
CC(C)(C)C(=O)Nc1ccc(C(=O)NCC2CCCO2)cc1 (stereo unspecified)	-	-	-	-
O=C(Nc1ccc2c(c1)Cc1ccccc1-2)c1cc(Br)ccc1Cl	50	-	-	-
COc1cc(/C=C2\C(=O)ON=C2C)ccc1O	-	-	60	-
CCOc1ccc(N(C(C)C(=O)Nc2ccc(Cl)cc2C)S(C)(=O)=O)cc1 (stereo unspecified)	-	-	-	-
COc1cccc(NC(=O)c2ccc(NCc3ccccc3OC)c([N+](=O)[O-])c2)c1	49	-	-	-
COc1ccc(C(=O)Nc2nc3ccccc3n2C)cc1	-	-	-	-
CCOc1ccc(NC(=O)C(CC(=O)O)C2CCCO2)cc1 (stereo unspecified)	-	-	-	-
O=C(Nc1nnc(C23CC4CC(CC(C4)C2)C3)s1)c1ccccc1	42.3	-	-	-
CN1C(=O)C(=C/C=C/c2ccc(N(C)C)cc2)C(=O)N(C)C1=S	-	-	-	-
Cc1ccc(C2=CC(c3ccc(C)cc3)n3ncnc3N2)cc1 (stereo unspecified)	-	-	-	-
COc1ccccc1CNC(=O)c1ccc(Cn2c(=S)[nH]c3cc(C(=O)O)ccc3c2=O)cc1	-	-	-	-
Cc1cc(C)cc(C(=O)N(CCCN2C(=O)c3cccc4cccc(c34)C2=O)c2ccc(Oc3ccccc3)cc2)c1	-	-	-	-
COc1ccc(OC)c(NC(=O)c2cnc(N3CCN(c4ccccn4)CC3)c3ccccc23)c1	46	-	-	-
CC(C)CN(CC(C)C)C(=O)c1cc([N+](=O)[O-])cc([N+](=O)[O-])c1N	-	-	-	-
CC(C)n1cnc2c(NCc3nc4ccccc4[nH]3)nc(N3CCN(Cc4ccc5c(c4)OCO5)CC3)nc21	68	-	-	-
O=[N+]([O-])c1ccccc1CN1CCCCCCC1	-	-	-	-
CCc1ccc(-c2cn3nc(C)c(C)nc3n2)cc1	92	-	-	-
SMILES	TEAD-YAP block	GPR151 activ	MITF inh	FBW7 act
O=S(=O)(O)CCc1cc[n+](CC(O)CO)cc1 (stereo unspecified)	-	-	-	2.8
CCOC(=O)C1(Nc2ccccc2)Sc2cc(C)ccc2NC1=O (stereo unspecified)	63	-	-	-
O=S(/C=C(\F)C(F)(F)C(F)(F)C(F)F)Cc1ccccc1 (stereo unspecified)	50	-	-	-
CC(=O)N1CCC(Oc2ccc(C(=O)NCCc3ccccc3)cc2)CC1	-	-	-	-
O=C(Nc1cc(=O)[nH]c(=O)[nH]1)c1cccc(Br)c1	43.6	-	-	-
Cc1ccc(-n2c(O)c(/C=N/c3ccccn3)c(=O)[nH]c2=O)cc1	-	-	-	-
Cc1ccc(-c2cccc3cnc(Nc4cccc(C(=O)N5CCN(C)CC5)c4)nc23)cn1	33	-	-	-
Cc1cccc(NC(=O)C(C)n2c3ccccc3c3nc(=O)cc(C)n32)c1C (stereo unspecified)	-	-	-	-
CCC(=O)N(CCCO)Cc1cc2ccc(C)cc2[nH]c1=O	36.0	-	-	-
